Source: paper PMC9911399, “Two distinct binding modes provide the RNA-binding protein RbFox with extraordinary sequence specificity”
Positions count from the first letter of the chain named. In all, about 16,000 sequences were measured (“ka relative to ugcaugu”: median about 0.0091, highest 2% from about 0.032 on). Only a selection was taken, and the highest values are over-represented in it overall.

T1: RBFOX1 RRM (Homo sapiens, UniProt Q9NWB1 109-208)
T1 sequence: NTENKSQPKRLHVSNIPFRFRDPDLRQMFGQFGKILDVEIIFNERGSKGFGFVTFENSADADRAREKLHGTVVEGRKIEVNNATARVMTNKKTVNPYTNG

B1: UAACAUU (DNA:RNA)
RNA: GGGAGACCGGAAUUCAGAUUGUCCUAACAUUUUAAAUCCCGUCGUAGCCACCA
DNA 1: CAATCTGAATTCCGGTCTCCC
DNA 2: TGGTGGCTACGACGGGATT
B2: UACAGUC (DNA:RNA)
RNA: B1 RNA with A27C, C28A, A29G, U31C
DNA 1: CAATCTGAATTCCGGTCTCCC
DNA 2: TGGTGGCTACGACGGGATT
B3: AGCAGAA (DNA:RNA)
RNA: GGGAGACCGGAAUUCAGAUUGUCCAGCAGAAUUAAAUCCCGUCGUAGCCACCA
DNA 1: CAATCTGAATTCCGGTCTCCC
DNA 2: TGGTGGCTACGACGGGATT
B4: GUAUGAC (DNA:RNA)
RNA: B3 RNA with A25G, G26U, C27A, A28U, A31C
DNA 1: CAATCTGAATTCCGGTCTCCC
DNA 2: TGGTGGCTACGACGGGATT
B5: GCAUGGA (DNA:RNA)
RNA: B3 RNA with A25G, G26C, C27A, A28U, A30G
DNA 1: CAATCTGAATTCCGGTCTCCC
DNA 2: TGGTGGCTACGACGGGATT
B6: GCAUGAU (DNA:RNA)
RNA: B3 RNA with A25G, G26C, C27A, A28U, A31U
DNA 1: CAATCTGAATTCCGGTCTCCC
DNA 2: TGGTGGCTACGACGGGATT
B7: GCAUUCA (DNA:RNA)
RNA: B3 RNA with A25G, G26C, C27A, A28U, G29U, A30C
DNA 1: CAATCTGAATTCCGGTCTCCC
DNA 2: TGGTGGCTACGACGGGATT
B8: GCAUGAC (DNA:RNA)
RNA: B3 RNA with A25G, G26C, C27A, A28U, A31C
DNA 1: CAATCTGAATTCCGGTCTCCC
DNA 2: TGGTGGCTACGACGGGATT
B9: GUCAUGA (DNA:RNA)
RNA: B3 RNA with A25G, G26U, G29U, A30G
DNA 1: CAATCTGAATTCCGGTCTCCC
DNA 2: TGGTGGCTACGACGGGATT
B10: GGCAUGA (DNA:RNA)
RNA: B3 RNA with A25G, G29U, A30G
DNA 1: CAATCTGAATTCCGGTCTCCC
DNA 2: TGGTGGCTACGACGGGATT
B11: GCAUUUU (DNA:RNA)
RNA: B1 RNA with U25G, A26C, C28U, A29U
DNA 1: CAATCTGAATTCCGGTCTCCC
DNA 2: TGGTGGCTACGACGGGATT
B12: GGAUGGA (DNA:RNA)
RNA: B3 RNA with A25G, C27A, A28U, A30G
DNA 1: CAATCTGAATTCCGGTCTCCC
DNA 2: TGGTGGCTACGACGGGATT
B13: GCAUAAU (DNA:RNA)
RNA: B1 RNA with U25G, A26C, C28U, U30A
DNA 1: CAATCTGAATTCCGGTCTCCC
DNA 2: TGGTGGCTACGACGGGATT
B14: GGAUGAC (DNA:RNA)
RNA: B3 RNA with A25G, C27A, A28U, A31C
DNA 1: CAATCTGAATTCCGGTCTCCC
DNA 2: TGGTGGCTACGACGGGATT
B15: GGCAUAA (DNA:RNA)
RNA: B3 RNA with A25G, G29U
DNA 1: CAATCTGAATTCCGGTCTCCC
DNA 2: TGGTGGCTACGACGGGATT
B16: CCUUGGG (DNA:RNA)
RNA: B3 RNA with A25C, G26C, C27U, A28U, A30G, A31G
DNA 1: CAATCTGAATTCCGGTCTCCC
DNA 2: TGGTGGCTACGACGGGATT
B17: CGCCUAC (DNA:RNA)
RNA: B3 RNA with A25C, A28C, G29U, A31C
DNA 1: CAATCTGAATTCCGGTCTCCC
DNA 2: TGGTGGCTACGACGGGATT
B18: AUGAUGU (DNA:RNA)
RNA: B3 RNA with G26U, C27G, G29U, A30G, A31U
DNA 1: CAATCTGAATTCCGGTCTCCC
DNA 2: TGGTGGCTACGACGGGATT
B19: GCAUGUA (DNA:RNA)
RNA: B3 RNA with A25G, G26C, C27A, A28U, A30U
DNA 1: CAATCTGAATTCCGGTCTCCC
DNA 2: TGGTGGCTACGACGGGATT
B20: CGCAUGA (DNA:RNA)
RNA: B3 RNA with A25C, G29U, A30G
DNA 1: CAATCTGAATTCCGGTCTCCC
DNA 2: TGGTGGCTACGACGGGATT
B21: GUAUGAG (DNA:RNA)
RNA: B3 RNA with A25G, G26U, C27A, A28U, A31G
DNA 1: CAATCTGAATTCCGGTCTCCC
DNA 2: TGGTGGCTACGACGGGATT
B22: GUAUGUA (DNA:RNA)
RNA: B3 RNA with A25G, G26U, C27A, A28U, A30U
DNA 1: CAATCTGAATTCCGGTCTCCC
DNA 2: TGGTGGCTACGACGGGATT
B23: GCAUGAA (DNA:RNA)
RNA: B3 RNA with A25G, G26C, C27A, A28U
DNA 1: CAATCTGAATTCCGGTCTCCC
DNA 2: TGGTGGCTACGACGGGATT
B24: GCAUAGA (DNA:RNA)
RNA: B1 RNA with U25G, A26C, C28U, U30G, U31A
DNA 1: CAATCTGAATTCCGGTCTCCC
DNA 2: TGGTGGCTACGACGGGATT
B25: GCAUAAA (DNA:RNA)
RNA: B3 RNA with A25G, G26C, C27A, A28U, G29A
DNA 1: CAATCTGAATTCCGGTCTCCC
DNA 2: TGGTGGCTACGACGGGATT
B26: GGAUGAG (DNA:RNA)
RNA: B3 RNA with A25G, C27A, A28U, A31G
DNA 1: CAATCTGAATTCCGGTCTCCC
DNA 2: TGGTGGCTACGACGGGATT
B27: GCCAUGA (DNA:RNA)
RNA: B3 RNA with A25G, G26C, G29U, A30G
DNA 1: CAATCTGAATTCCGGTCTCCC
DNA 2: TGGTGGCTACGACGGGATT
B28: GCAUAUA (DNA:RNA)
RNA: B1 RNA with U25G, A26C, C28U, U31A
DNA 1: CAATCTGAATTCCGGTCTCCC
DNA 2: TGGTGGCTACGACGGGATT
B29: GCAUGAG (DNA:RNA)
RNA: B3 RNA with A25G, G26C, C27A, A28U, A31G
DNA 1: CAATCTGAATTCCGGTCTCCC
DNA 2: TGGTGGCTACGACGGGATT
B30: GCAUUGA (DNA:RNA)
RNA: B3 RNA with A25G, G26C, C27A, A28U, G29U, A30G
DNA 1: CAATCTGAATTCCGGTCTCCC
DNA 2: TGGTGGCTACGACGGGATT

Each binder was assayed against T1, RBFOX1 RRM (assay: EMSA; HiTS-Eq, 1 nM pool, 10 min; buffer printed only for the single-RNA assays: 10 mM Tris pH 7.5, 150 mM NaCl, 3.4 mM EDTA, 0.001% NP-40, 30 C). Details: tags: His6 N-terminal (pET28a); label: 5' 32P.
How it was run: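 Purified RbFox RRM, wild type or mutant, was incubated for 10 min in 50 µL with 1 nM of a 5′-radiolabelled RNA pool carrying 7 randomized nucleotides, whose flanks were annealed to DNA oligonucleotides, over a series of increasing protein concentrations. Unbound RNA was resolved on 8% native PAGE, cut out, reverse-transcribed, barcoded by PCR and sequenced on an Illumina HiSeq 2500. Relative association constants were derived from changes in read counts for each RNA species versus the control reaction and normalised to the cognate motif.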
B1 was tested, and the binding signal was 0.00574 KA relative to UGCAUGU. In the case of B2, the binding signal is reported as 0.00675 KA relative to UGCAUGU. In the case of B3, the binding signal is reported as 0.00732 KA relative to UGCAUGU. In the case of B4, the binding signal is reported as 0.0127 KA relative to UGCAUGU. For B5, the binding signal was 0.0333 KA relative to UGCAUGU. For B6, the binding signal was 0.626 KA relative to UGCAUGU. B7 was tested, and the binding signal was 0.00789 KA relative to UGCAUGU. In the case of B8, the binding signal is reported as 0.599 KA relative to UGCAUGU. B9 was tested, and the binding signal was 0.0126 KA relative to UGCAUGU. In the case of B10, the binding signal is reported as 0.156 KA relative to UGCAUGU. B11 was tested, and the binding signal was 0.0088 KA relative to UGCAUGU. B12 was tested, and the binding signal was 0.0107 KA relative to UGCAUGU. In the case of B13, the binding signal is reported as 0.00163 KA relative to UGCAUGU. In the case of B14, the binding signal is reported as 0.015 KA relative to UGCAUGU. B15 was tested, and the binding signal was 0.00272 KA relative to UGCAUGU. With B16 the binding signal was 0.00389 KA relative to UGCAUGU. For B17, the binding signal was 0.00556 KA relative to UGCAUGU. With B18 the binding signal was 0.0132 KA relative to UGCAUGU. In the case of B19, the binding signal is reported as 0.473 KA relative to UGCAUGU. B20 was tested, and the binding signal was 0.67 KA relative to UGCAUGU. With B21 the binding signal was 0.0141 KA relative to UGCAUGU. With B22 the binding signal was 0.0125 KA relative to UGCAUGU. B23 was tested, and the binding signal was 0.594 KA relative to UGCAUGU. In the case of B24, the binding signal is reported as 0.0137 KA relative to UGCAUGU. In the case of B25, the binding signal is reported as 0.00438 KA relative to UGCAUGU. B26 was tested, and the binding signal was 0.0205 KA relative to UGCAUGU. In the case of B27, the binding signal is reported as 0.0124 KA relative to UGCAUGU. With B28 the binding signal was 0.0014 KA relative to UGCAUGU. With B29 the binding signal was 0.684 KA relative to UGCAUGU. For B30, the binding signal was 0.0124 KA relative to UGCAUGU.
